Test results published in PubChem BioAssay (Tox21).
Values without a mark were called inactive. Records with an inconclusive call do not appear. A call without a number means that no potency is given here. Active and inactive are the calls of the source. The call rests on the fitted dose curve; in most records, active means well fitted curve in the direction sought with a large enough effect in the repeat runs; inconclusive means weak or mixed curves; inactive means no such curve, though single readings can be large; an effect the other way counts as inactive or inconclusive.

Experiments:
[1] = A CellTox Green Cytotoxicity Assay to monitor cytotoxicity in HEK293 cells - 40 hour (AID 1224871); further: nearly all actives have a fitted effect of over 45% in size
Procedure, shortened: (§1)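 Fluorescence intensity, read at 0, 8, 16, 24, 32 and 40 h of compound treatment, reflected dye binding to DNA of dead HEK293 cells; compounds (23 nL, DMSO) were added 5 h after plating cells with reagent.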

[2] = qHTS RealTime-Glo MT Cell Viability Assay in HEK293 cells - 16 hour (AID 1224872); further: top concentration of the series differs between compounds; nearly all actives have a fitted effect of over 50% in size
Procedure, shortened: (§2)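 HEK293 cells were seeded at 600 cells/well together with NanoLuc luciferase and cell-permeant prosubstrate, preincubated 5 h at 37 C/5% CO2, then given compound in DMSO by pintool. Luminescence from viable-cell prosubstrate reduction was read repeatedly over 40 h.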

[3] = qHTS RealTime-Glo MT Cell Viability Assay in HepG2 cells - 8 hour (AID 1224873); further: nearly all actives have a fitted effect of over 55% in size
Procedure, shortened: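 Real-time viability: cells seeded at 600 per well together with NanoLuc and cell-permeant prosubstrate, compounds added after 5 h incubation. Luminescence tracked at 0, 8, 16, 24, 32 and 40 h of exposure.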

[4] = qHTS RealTime-Glo MT Cell Viability Assay in HEK293 cells - 40 hour (AID 1224874); settings: RealTime-Glo luminescence; max response: active compounds read low; further: nearly all actives have a fitted effect of over 50% in size
Procedure, shortened: (§3)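 Viable HEK293 cells reduce a cell-permeant prosubstrate; the product diffuses out and is consumed by NanoLuc in the medium to give light. Compounds went in after a 5 h incubation and plates were read over the treatment course.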

[5] = A CellTox Green Cytotoxicity Assay to monitor cytotoxicity in HEK293 cells - 24 hour (AID 1224875); further: series mostly up to about 77 µM; nearly all actives have a fitted effect of over 45% in size
Procedure, shortened: as §1

[6] = A CellTox Green Cytotoxicity Assay to monitor cytotoxicity in HepG2 cells - 16 hour (AID 1224876); further: nearly all actives have a fitted effect of over 45% in size
Procedure, shortened: (§4)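 Using 1536-well format, dye-containing HepG2 suspension was seeded, allowed 5 h at 37 C/5% CO2, dosed by pintool with compounds, positive and negative controls, and imaged for fluorescence across 40 h.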

[7] = qHTS RealTime-Glo MT Cell Viability Assay in HepG2 cells - 32 hour (AID 1224877); further: nearly all actives have a fitted effect of over 55% in size
Procedure, shortened: (§5)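 HepG2 cells were seeded at 600 cells/well together with NanoLuc luciferase and a cell-permeant prosubstrate, preincubated 5 h at 37 C/5% CO2, then pin-dosed with compounds in DMSO. Nonlytic luminescence from viable cells was read at each time point.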

[8] = A CellTox Green Cytotoxicity Assay to monitor cytotoxicity in HepG2 cells - 24 hour (AID 1224878); further: nearly all actives have a fitted effect of over 45% in size
Procedure, shortened: as §4

[9] = A CellTox Green Cytotoxicity Assay to monitor cytotoxicity in HepG2 cells - 40 hour (AID 1224879); further: nearly all actives have a fitted effect of over 40% in size
Procedure, shortened: as §4

[10] = qHTS RealTime-Glo MT Cell Viability Assay in HEK293 cells - 0 hour (AID 1224880)
Procedure, shortened: as §3

[11] = A CellTox Green Cytotoxicity Assay to monitor cytotoxicity in HEK293 cells - 32 hour (AID 1224881); further: nearly all actives have a fitted effect of over 40% in size
Procedure, shortened: as §1

[12] = A CellTox Green Cytotoxicity Assay to monitor cytotoxicity in HepG2 cells - 0 hour (AID 1224882); further: nearly all actives have a fitted effect of over 35% in size
Procedure, shortened: as §4

[13] = A CellTox Green Cytotoxicity Assay to monitor cytotoxicity in HepG2 cells - 32 hour (AID 1224883); further: nearly all actives have a fitted effect of over 50% in size
Procedure, shortened: as §4

[14] = A CellTox Green Cytotoxicity Assay to monitor cytotoxicity in HEK293 cells - 8 hour (AID 1224884); further: nearly all actives have a fitted effect of over 35% in size
Procedure, shortened: as §1

[15] = qHTS RealTime-Glo MT Cell Viability Assay in HepG2 cells - 16 hour (AID 1224885); further: nearly all actives have a fitted effect of over 50% in size
Procedure, shortened: as §5

[16] = qHTS RealTime-Glo MT Cell Viability Assay in HEK293 cells - 24 hour (AID 1224886)
Procedure, shortened: as §2

[17] = qHTS RealTime-Glo MT Cell Viability Assay in HEK293 cells - 8 hour (AID 1224887); further: nearly all actives have a fitted effect of over 50% in size; further: potency means the concentration at half of the fitted maximal effect
Procedure, shortened: as §3

[18] = A CellTox Green Cytotoxicity Assay to monitor cytotoxicity in HEK293 cells - 16 hour (AID 1224888); further: nearly all actives have a fitted effect of over 35% in size
Procedure, shortened: as §1

[19] = qHTS RealTime-Glo MT Cell Viability Assay in HepG2 cells - 0 hour (AID 1224889); further: nearly all actives have a fitted effect of over 50% in size
Procedure, shortened: as §5

[20] = A CellTox Green Cytotoxicity Assay to monitor cytotoxicity in HepG2 cells - 8 hour (AID 1224890); further: nearly all actives have a fitted effect of over 45% in size
Procedure, shortened: as §4

Row | Compound | Potency [1] | Potency [2] | Potency [3] | max response [4] [%] | Potency [5] | Potency [6] | Potency [7] | Potency [8] | Potency [9] | Potency [10] | Potency [11] | Potency [12] | Potency [13] | Potency [14] | Potency [15] | Potency [16] | Potency [17] | Potency [18] | Potency [19] | Potency [20]
1 | Cc1ccccc1S(N)(=O)=O | inactive | inactive | inactive | 8.27 | inactive | inactive | inactive | inactive | inactive | inactive | inactive | inactive | inactive | inactive | inactive | inactive | inactive | inactive | inactive | –
2 | O=C(c1ccccc1)c1ccc(O)cc1 | inactive | inactive | inactive | -20.1 | inactive | inactive | inactive | inactive | inactive | inactive | inactive | inactive | inactive | inactive | inactive | inactive | inactive | inactive | inactive | inactive
3 | CC(CO)(CO)C(=O)O | inactive | inactive | inactive | 0.0251 | inactive | inactive | inactive | inactive | inactive | inactive | inactive | inactive | inactive | inactive | inactive | inactive | inactive | inactive | inactive | inactive
4 | C[C@H](CS)C(=O)N1CCC[C@H]1C(=O)O | inactive | inactive | inactive | 9.42 | inactive | inactive | inactive | inactive | inactive | inactive | inactive | inactive | inactive | inactive | inactive | inactive | inactive | inactive | inactive | inactive
5 | COc1ccc(N)c([N+](=O)[O-])c1 | inactive | inactive | inactive | -15.1 | inactive | inactive | inactive | inactive | inactive | inactive | inactive | inactive | inactive | inactive | inactive | inactive | inactive | inactive | inactive | inactive
6 | CC(C)C1CCC(C(=O)N[C@H](Cc2ccccc2)C(=O)O)CC1 (stereo partly specified) | inactive | inactive | inactive | 3 | inactive | inactive | inactive | inactive | inactive | inactive | inactive | inactive | inactive | inactive | inactive | inactive | inactive | inactive | inactive | –
7 | CCO[Si](C)(CCCOCC1CO1)OCC (stereo unspecified) | inactive | inactive | inactive | 13.3 | inactive | inactive | inactive | inactive | inactive | inactive | inactive | inactive | inactive | inactive | inactive | inactive | inactive | inactive | – | inactive
8 | COC(C)(C)OC | inactive | inactive | inactive | 15.9 | inactive | inactive | inactive | inactive | inactive | inactive | inactive | inactive | inactive | inactive | inactive | inactive | inactive | inactive | inactive | inactive
9 | CC[C@@H](CO)NCCN[C@@H](CC)CO | inactive | inactive | inactive | 5.04 | inactive | inactive | inactive | inactive | inactive | inactive | inactive | inactive | inactive | inactive | inactive | inactive | inactive | inactive | inactive | inactive
10 | CSCC[C@H](NC(=O)[C@H](Cc1c[nH]c2ccccc12)NC(=O)CCNC(=O)OC(C)(C)C)C(=O)N[C@@H](CC(=O)O)C(=O)N[C@@H](Cc1ccccc1)C(N)=O | inactive | inactive | inactive | 3.31 | inactive | inactive | inactive | inactive | inactive | inactive | inactive | inactive | inactive | inactive | inactive | inactive | inactive | inactive | inactive | inactive
11 | CCC1CCC(CCC(=O)O)C1 (stereo unspecified) | inactive | inactive | inactive | -15.6 | inactive | inactive | inactive | inactive | inactive | inactive | inactive | inactive | inactive | inactive | inactive | inactive | inactive | inactive | inactive | inactive
12 | Cc1cc(CCC(=O)OCCOCCOCCOC(=O)CCc2cc(C)c(O)c(C(C)(C)C)c2)cc(C(C)(C)C)c1O | inactive | inactive | inactive | 6.66 | inactive | inactive | inactive | inactive | inactive | inactive | inactive | inactive | inactive | inactive | inactive | inactive | 33.8 µM (active) | inactive | inactive | –
13 | Cc1oc(=O)oc1COC(=O)[C@@H]1N2C(=O)[C@@H](NC(=O)[C@H](N)c3ccccc3)[C@H]2SC1(C)C | inactive | inactive | inactive | 6.21 | inactive | inactive | inactive | inactive | inactive | inactive | inactive | inactive | inactive | inactive | inactive | inactive | inactive | inactive | inactive | inactive
